This passage reports Potency and activity, negative = inhibition results from PubChem BioAssay (Tox21).

Records with an inconclusive call do not appear. Where a call stands in place of a potency, no number is given. Active and inactive are the calls of the source. The call rests on the fitted dose curve.

The target of the assay is Acetylcholinesterase (Homo sapiens) (UniProt P22303). The assay is described as follows: Acetylcholinesterase (AChE) small molecule antagonists: colormetric cell-based qHTS assay (AID 1347395). Further: nearly all actives have a fitted effect of over 30% in size. The settings on record: SH-SY5Y cells AChE activity, colorimetric (Ellman); series mostly up to 115 µM. From the text: National Center for Advancing Translational Sciences [NCATS]
Chain of Acetylcholinesterase (Homo sapiens) (P22303 whole entry, looked up): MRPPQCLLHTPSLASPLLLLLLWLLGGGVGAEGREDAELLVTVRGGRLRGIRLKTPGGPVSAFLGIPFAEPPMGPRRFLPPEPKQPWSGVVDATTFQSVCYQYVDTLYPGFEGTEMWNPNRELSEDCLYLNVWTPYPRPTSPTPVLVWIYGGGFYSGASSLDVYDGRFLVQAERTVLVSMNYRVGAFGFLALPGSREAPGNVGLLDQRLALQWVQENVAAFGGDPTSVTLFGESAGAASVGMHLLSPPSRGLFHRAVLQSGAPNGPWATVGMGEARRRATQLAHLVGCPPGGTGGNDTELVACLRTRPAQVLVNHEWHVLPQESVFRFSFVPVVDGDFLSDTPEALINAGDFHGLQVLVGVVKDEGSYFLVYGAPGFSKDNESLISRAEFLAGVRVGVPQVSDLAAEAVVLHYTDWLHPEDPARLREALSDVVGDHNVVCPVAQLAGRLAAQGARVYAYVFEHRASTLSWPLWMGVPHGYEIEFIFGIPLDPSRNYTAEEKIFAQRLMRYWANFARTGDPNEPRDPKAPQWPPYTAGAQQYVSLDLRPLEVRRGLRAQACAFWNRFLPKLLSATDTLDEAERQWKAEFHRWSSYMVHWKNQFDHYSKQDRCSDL
Division of Preclinical Innovation [DPI]
U.S. Environmental Protection Agency [EPA]
National Institutes of Environmental Health Sciences [NIEHS]
National Toxicology Program [NTP]
U.S. Food and Drug Administration [FDA]
Acetylcholinesterase (AChE) is the primary cholinesterase in the body that hydrolyzes a key neurotransmitter, acetylcholine. Inhibition of AChE activity can lead to neurotoxicity. The known inhibitors include organophosphorous pesticides (OP), chemical warfare agents, drugs, and various phytochemicals.
A homogenous cell-based assay using the Amplite Colormetric acetylcholinesterase assay kit (AAT Bioquest, Sunnyvale, CA) was used to evaluate the chemicals in the Tox21 10K library that inhibit AChE activity. The assay uses 5, 5-dithiobis-(2-nitrobenzoic acid) (DTNB) to quantify the thiocholine produced from the hydrolysis of acetylthiocholine by AChE from the SH-SY5Y cells.
Tox21 Assay Protocol Summary:
For the cell-based AChE assay, 2,000 SH-SY5Y cells in 4 uL/well were dispensed into black, clear-bottom 1536-well plates using a Multidrop Combi dispenser (Thermo Scientific, MA). The assay plates were incubated overnight at 37 C to allow cells to attach to the wells, followed by the transfer of 23 nL of compound or DMSO (vehicle control) by a Pintool Station (Wako Automation, CA). The plates were incubated for 30 min at 37 C and 5% CO2, followed by the addition of 4 uL of detection cocktail solution (DTNB, acetylthiocholine) into each well using a Flying Reagent Dispenser (Beckman Coulter, CA) and then 90 min incubation at 37 C.
As for `COc1cc(N)ccc1C`, the Potency result was “inactive”.

Take `CCCCCOC(=O)CCCC`: the Potency entry is “inactive”.

For `CC(=O)OCC(=O)[C@@]12OC(C)(C)O[C@@H]1C[C@H]1[C@@H]3C[C@H](F)C4=CC(=O)C=C[C@]4(C)[C@@]3(F)[C@@H](O)C[C@@]12C`, the Potency entry was “inactive”.

In the case of `NC(=O)c1ccncc1`, the Potency result was “inactive”.

`BrCCCCCBr`: the Potency result is “inactive”.

For the molecule `CC(C)C(OC(=O)c1ccccc1)C(C)(C)COC(=O)c1ccccc1` (stereo not given), the Potency result was “inactive”.

As for `O=P(O)(O)C(O)(Cc1cccnc1)P(=O)(O)O`, the Potency entry is “inactive”.

As for `CC[N+](CC)(CC)CCOC(=O)C(C1CCCC1)C1CCCC1`, the Potency result is “inactive”.

On to `CC(=O)OC(OC(C)=O)c1ccc([N+](=O)[O-])o1`, for which the Potency result is “inactive”.

Consider `CCOC(=O)COc1cc(-n2ncc(C(F)(F)F)c(C)c2=O)c(F)cc1Cl`, for which the Potency entry was “inactive”.

As for `CC1(C)CCC(C)(C)c2cc(NC(=O)c3ccc(C(=O)O)cc3)ccc21`, the Potency entry is “inactive”.

Regarding `O=C(CN1CCN(Cc2ccc3c(c2)OCO3)CC1)N1c2ccccc2Sc2ccccc21`, the Potency entry was “inactive”.

As for `O=C(CCCl)NCCc1ccccc1`, the Potency result is “inactive”.

For the molecule `Nc1nc(N)c(-c2ccccc2)s1`, the Potency entry was “inactive”.

In the case of `CC(=O)c1c(C)cc(C(C)(C)C)cc1C`, the Potency entry is “inactive”.

For the molecule `CN1CCCN=C1COC(=O)C(O)(c1ccccc1)C1CCCCC1` (stereo not given), the Potency result is “inactive”.

For the molecule `CCN(CC)c1ccc2c(c1)Oc1cc(N(CC)CC)ccc1C21OC(=O)c2ccccc21`, the Potency result is “inactive”.

On to `CCN1CCN(c2cc3c(cc2F)c(=O)c(C(=O)O)cn3C2CC2)CC1`, for which the Potency result was “inactive”.

`CN(C)CCCO[C@@H]1[C@H]2OC(C)(C)O[C@H]2O[C@@H]1C(O)CO` (stereo not given in full): the Potency entry is “inactive”.

`Cc1onc(-c2ccccc2)c1-c1ccc(S(N)(=O)=O)cc1`: the Potency entry was “inactive”.

For the molecule `C=CC1CC2C=CC1C2` (stereo not given), the Potency result is “inactive”.

`CC1CCC(C(C)(C)O)CC1` (stereo not given): the Potency entry is “inactive”.

As to `C/C=C/C(=O)CC`, the activity, negative = inhibition is 0.402% [at 23.6 µM] (inactive).

In the case of `CCCC(=O)C(=O)O`, the Potency result is “inactive”.

On to `Clc1nc2ccccc2nc1Cl`, for which the Potency entry is “inactive”.

As to `COc1ccccc1NC(=O)c1cc2ccccc2cc1O`, the Potency result is “inactive”.

Consider `C=C(C)C(=O)OC1CC(C)CC(C)(C)C1` (stereo not given), for which the Potency result is “inactive”.

For `CCC(=O)C(=O)CC`, the Potency result was “inactive”.

With `CCSCC`, the Potency entry is “inactive”.

On to `CCCCCCCCCCCCS(=O)(=O)Cl`, for which the activity, negative = inhibition was -0.822% [at 23.6 µM] (inactive).

For `CC(=O)N(CC(=O)N(C)C)c1ccccc1`, the Potency result is “inactive”.

For `Cc1cccc(N(C)C)c1`, the Potency entry is “inactive”.

With `Cc1c(C)c2c(c(C)c1OC(=O)CCC(=O)O)CC[C@@](C)(CCC[C@H](C)CCC[C@H](C)CCCC(C)C)O2`, the Potency result was “inactive”.

For `CC(=O)C(C)=O`, the Potency entry was “inactive”.

As for `C=Cc1ccc(S(=O)(=O)O)cc1`, the Potency result was “inactive”.

For the molecule `CNC(C)=O`, the Potency entry is “inactive”.

`N=C1N=C(N)c2ccccc21`: the Potency result was “inactive”.

In the case of `O=C(Nc1ccc([N+](=O)[O-])cc1)Nc1ccc([N+](=O)[O-])cc1` (tested in a mixture with another compound), the Potency result was “inactive”.

Take `CCc1nn(CCCN2CCN(c3cccc(Cl)c3)CC2)c(=O)n1CCOc1ccccc1`: the Potency result is “inactive”.

`CC(C)COC(=O)COc1cc(Cl)c(Cl)cc1Cl`: the Potency entry is “inactive”.
